# PubChem BioAssay (NCATS)
# Inconclusive results are not listed. The source made the active and inactive calls. Calls follow the shape of the dose curve; as a rule, active = well fitted curve in the direction sought with a large enough effect; inconclusive = small, poorly fitted or top-dose-only effect, or another doubt; inactive = no such curve, though single readings can be large; an effect the other way counts as inactive or inconclusive.
# Assay: BET inhibitor-based combinations targeting novel dependencies in MECOM-rearranged (r) AML: UCSD-AML1 cell line (AID 2202235); also: nearly all actives have a fitted effect of over 40% in size
# Conditions: UCSD-AML1 AML cells viability, CellTiter-Glo, 48 h; series mostly up to 46 µM
# Summary of the method: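 Luminescent ATP readout (CellTiter-Glo, 15 min at room temperature) after 48 hr drug exposure gave viability. Dose-response curves, normalized to DMSO and empty-well controls, were summarized as area under the curve and its mean-centred Z-score.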
# Potency is read from the fitted curve at half-maximal effect.
row,Structure (SMILES),Potency
1,Clc1ccccc1CN1CCc2sccc2C1,inactive
2,Cc1c(-c2ccc(O)cc2)n(Cc2ccc(OCCN3CCCCCC3)cc2)c2ccc(O)cc12,inactive
3,Cc1cc2c(C(C)C)c(O)c(O)c(C=O)c2c(O)c1-c1c(C)cc2c(C(C)C)c(O)c(O)c(C=O)c2c1O,9.34 µM (active)
4,CCCOc1ccc2nc(NC(=O)OC)[nH]c2c1,0.263 µM (active)
5,Cc1nc(N)sc1-c1ccnc(Nc2ccc(N3CCOCC3)cc2)n1,0.833 µM (active)
6,CCc1cccc(CC)c1NC(=O)N1Cc2[nH]nc(NC(=O)c3ccc(N4CCN(C)CC4)cc3)c2C1,14.8 µM (active)
7,CCCOc1ccc(C(=O)OCCN(CC)CC)cc1N,inactive
8,COc1cc(N2CCC(O)CC2)ccc1Nc1cc(Nc2ccccc2S(=O)(=O)C(C)C)c2cc[nH]c2n1,26.3 µM (active)
9,COc1ccc(-c2cc3nccn3c(Nc3ncccc3C(N)=O)n2)cc1OC,6.61 µM (active)
10,Cn1c2ccccc2c2c3c(c4c5ccccc5n(CCC#N)c4c21)CNC3=O,8.33 µM (active)
11,Cc1coc2c1C(=O)C(=O)c1c-2ccc2c1CCCC2(C)C,inactive
12,COc1ncnc(NS(=O)(=O)c2ccc(N)cc2)c1OC,inactive

# Assay: BET inhibitor-based combinations targeting novel dependencies in MECOM-rearranged (r) AML: AML-191 cell line (AID 2202236; also: nearly all actives have a fitted effect of over 35% in size)
# Conditions: AML-191 viability, CellTiter-Glo luminescence, 48 h; series mostly up to 46 µM
# Summary of the method: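 Luminescent ATP readout (CellTiter-Glo) after 48 hr drug exposure gives viability. Curves span 11 concentrations and are normalized to DMSO and empty wells. Activity is reported as area under the curve and its Z-transform within each cell line.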
row,Structure (SMILES),Potency
1,Clc1ccccc1CN1CCc2sccc2C1,inactive
2,Cc1cc2c(C(C)C)c(O)c(O)c(C=O)c2c(O)c1-c1c(C)cc2c(C(C)C)c(O)c(O)c(C=O)c2c1O,9.34 µM (active)
3,CCCOc1ccc2nc(NC(=O)OC)[nH]c2c1,0.263 µM (active)
4,CC(=O)N(O)CCCCCNC(=O)CCC(=O)N(O)CCCCCNC(=O)CCC(=O)N(O)CCCCCN,8.33 µM (active)
5,Cc1nc(N)sc1-c1ccnc(Nc2ccc(N3CCOCC3)cc2)n1,7.42 µM (active)
6,C[C@H]1c2cccc(O)c2C(O)=C2C(=O)[C@]3(O)C(O)=C(C(N)=O)C(=O)[C@@H](N(C)C)[C@@H]3[C@@H](O)[C@@H]21,26.3 µM (active)
7,CCCOc1ccc(C(=O)OCCN(CC)CC)cc1N,inactive
8,CC(C)[C@H](C(=O)Nc1ccc(C(=O)NO)cc1)c1ccccc1,0.662 µM (active)
9,COc1cc(N2CCC(O)CC2)ccc1Nc1cc(Nc2ccccc2S(=O)(=O)C(C)C)c2cc[nH]c2n1,16.6 µM (active)
10,COc1ccc(-c2cc3nccn3c(Nc3ncccc3C(N)=O)n2)cc1OC,8.33 µM (active)
11,Cn1c2ccccc2c2c3c(c4c5ccccc5n(CCC#N)c4c21)CNC3=O,3.32 µM (active)
12,Cc1coc2c1C(=O)C(=O)c1c-2ccc2c1CCCC2(C)C,inactive
13,COc1ncnc(NS(=O)(=O)c2ccc(N)cc2)c1OC,inactive
